Source: the supplement of paper PMC9135407
Several values for one entry are separate records, joined by “and”; a condition that tells them apart may be missing. Equal values may be shown once. Where a name gives a salt, the structure may show the parent alone. About 620 (11%) of roughly 5,800 compounds showed activity. Only a selection was taken, and actives are over-represented in it overall. Values without a mark were called inactive.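 How the source made its calls: active = score above a cut-off or among the top three wells of a plate; in these data no inactive exceeds 0.85.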

System: primary human hepatic stellate cells (donor 1)
Assay: scaled lipid accumulation score (0 = DMSO-like, 1 = nortriptyline-like); higher = stronger HSC inactivation (lipid re-accumulation), active = hit call of the paper
Details: 48 h
Procedure: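 Primary lipid accumulation screen in primary human hepatic stellate cell myofibroblasts (donor 1, passage 8) in 384-well plates. 100 nL of library compound was pin-transferred into 30 µL medium in duplicate, and cells were treated for 48 h. The 'Scaled' score combines distance from plate baseline, toxicity and reproducibility penalties, and is normalised to nortriptyline (positive) and DMSO (negative) controls on each plate. A hit is defined as scaled >0.85 or among the top 3 wells per plate.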

[1] = library stock concentration: 1 mM
[2] = library stock concentration: 10 mM
[3] = library stock concentration: 9.7 mM
[4] = library stock concentration: 80 uM
[5] = library stock concentration: 400 uM
[6] = library stock concentration: 2 mM
[7] = library stock concentration: 3.33 mM

CN[C@@H]1C[C@H]2O[C@@](C)([C@@H]1OC)n1c3ccccc3c3c4c(c5c6ccccc6n2c5c31)C(=O)NC4 [Staurosporine]
scaled lipid accumulation score [1]: 0.546 (active)

CN[C@@H]1C[C@H]2O[C@@](C)([C@@H]1OC)n1c3ccccc3c3c4c(c5c6ccccc6n2c5c31)C(=O)NC4 [staurosporine]
scaled lipid accumulation score (library stock concentration: 10.7 mM): 0.643

COC(=O)[C@@]1(O)C[C@H]2O[C@]1(C)n1c3ccccc3c3c4c(c5c6ccccc6n2c5c31)C(=O)NC4
scaled lipid accumulation score (library stock concentration: 1.1 mM): 0.142

O=C(Cc1ccc(Cl)c(Cl)c1)N1CCCCC1CN1CCCC1 (stereo unspecified)
scaled lipid accumulation score [2]: 0.581 and 0.566

COC(=O)N1CCN(C(=O)Cc2ccc(Cl)c(Cl)c2)C(CN2CCCC2)C1 (stereo unspecified)
scaled lipid accumulation score [2]: 0.05

COC(=O)N1CCN(C(=O)Cc2ccc(Cl)c(Cl)c2)C(CN2CCCC2)C1.O=C(O)/C=C/C(=O)O (stereo unspecified)
scaled lipid accumulation score [2]: 0.902 (active)

CO[C@H]1CC=C2CCN3CCC4=C(CC(=O)OC4)[C@]23C1 [Dihydro-beta-erythroidine hydrobromide]
scaled lipid accumulation score [2]: ≤ -0.07

COc1ccc2c(c1OC)C(=O)OC2C1c2cc3c(cc2CCN1C)OCO3 (single isomer, unassigned; (+)) [(+)-Hydrastine]
scaled lipid accumulation score [2]: ≤ -0.07

CCCCC/C=C\C/C=C\C/C=C\C/C=C\CCCC(=O)Nc1cccc([N+](=O)[O-])c1 [Arachidonoyl m-Nitroaniline]
scaled lipid accumulation score [1]: ≤ 0

CCOC(=O)C1(c2ccccc2)CCN(CCC(C#N)(c2ccccc2)c2ccccc2)CC1
scaled lipid accumulation score [2]: ≤ 0

CN(C)C(=O)C(CCN1CCC(O)(c2ccc(Cl)cc2)CC1)(c1ccccc1)c1ccccc1.Cl
scaled lipid accumulation score [3]: 1.02 (active)

CN(C)C(=O)C(CCN1CCC(O)(c2ccc(Cl)cc2)CC1)(c1ccccc1)c1ccccc1.Cl [Loperamide hydrochloride]
scaled lipid accumulation score [2]: 1.46 (active)

O=C(N[C@H]1CN2CCC1CC2)c1cc2ccoc2cn1
scaled lipid accumulation score [2]: ≤ -0.055

Cl[C@H]1[C@H](Cl)[C@@H](Cl)[C@@H](Cl)[C@H](Cl)[C@H]1Cl [Lindane]
scaled lipid accumulation score (library stock concentration: 6.9 mM): ≤ -0.001
scaled lipid accumulation score [2]: ≤ 0

OC[C@@H](O)[C@H]1O[C@@H]2O[C@H](C(Cl)(Cl)Cl)O[C@@H]2[C@H]1O
scaled lipid accumulation score [2]: ≤ 0

CN(C)NC(=O)CCC(=O)O [Daminozide]
scaled lipid accumulation score [4]: ≤ 0
scaled lipid accumulation score [5]: ≤ 0
scaled lipid accumulation score [6]: ≤ 0
scaled lipid accumulation score [2]: ≤ 0

CC[C@@H](C(=O)[C@@H](C)[C@@H](O)[C@H](C)[C@@H]1O[C@@H]([C@@H](CC)C(=O)O)CC[C@@H]1C)[C@H]1O[C@]2(C=C[C@@H](O)[C@]3(CC[C@@](C)([C@H]4CC[C@](O)(CC)[C@H](C)O4)O3)O2)[C@H](C)C[C@@H]1C [Salinomycin, sodium]
scaled lipid accumulation score [2]: 0.422

Clc1ccc(C2=CCCC3CCC2N3)cn1 (stereo unspecified) [UB 165 fumarate]
scaled lipid accumulation score [2]: 0.039

NC1=NC(=O)C(c2ccccc2)O1 (stereo unspecified) [Pemoline]
scaled lipid accumulation score [2]: ≤ 0

C=C(C)[C@@H]1[C@H]2OC(=O)[C@@H]1[C@]1(O)C[C@H]3OC34C(=O)O[C@H]2[C@@]41C.CC(C)(O)[C@@H]1[C@H]2OC(=O)[C@@H]1[C@]1(O)C[C@H]3OC34C(=O)O[C@H]2[C@@]41C (stereo partly specified) [Picrotoxin]
scaled lipid accumulation score [2]: ≤ -0.055

O=C1C=C2C(=CCOC2O)O1 (stereo unspecified) [Patulin]
scaled lipid accumulation score [2]: 1.21 (active)

C[C@H](N)Cn1ccc2cc(F)c(Cl)cc21.O=C(O)/C=C/C(=O)O [Ro 60-0175 fumarate]
scaled lipid accumulation score [2]: 0.953 (active)

O=C[C@H](Cl)[C@@H](O)[C@H](O)[C@H](O)CO [2-Chloro-2-deoxy-D-glucose]
scaled lipid accumulation score [2]: ≤ -0.07

CCN1C[C@]2(COC)CC[C@H](O)[C@]34C1[C@@](O)([C@@H](OC)[C@H]23)[C@@]1(O)C[C@H](OC)[C@H]2C[C@@H]4[C@@H]1[C@H]2OC [Delsoline]
scaled lipid accumulation score: ≤ 0

CN(N=O)c1ccc(O)c(O)c1 [Me-3,4-dephostatin]
scaled lipid accumulation score [2]: ≤ -0.055

Br.Br.N=C(NCc1ccc(Cl)cc1)SCCCc1c[nH]cn1 [Clobenpropit dihydrobromide]
scaled lipid accumulation score [2]: 1.53 (active)

N=C(NCc1ccc(Cl)cc1)SCCCc1c[nH]cn1 [Clobenpropit]
scaled lipid accumulation score [2]: 0.903 (active)

Clc1ccc(C2CC3CCC2N3)cn1 (stereo unspecified)
scaled lipid accumulation score (library stock concentration: 24 mM): ≤ -0.012

C1=C2CCCN[C@H]2[C@@H]2C[C@H]1[C@H]1CCCCN1C2 [Aloperine]
scaled lipid accumulation score [7]: 0.028
scaled lipid accumulation score [2]: 0.068

COc1cc(C=Cc2ccc(OC)c(O)c2)cc(OC)c1
scaled lipid accumulation score [1]: 0.176

Clc1ccc(N2CC3CCC(C2)N3)nn1
scaled lipid accumulation score [2]: ≤ -0.07

C[N+]1(C)[C@@H]2CC(OC(=O)[C@H](CO)c3ccccc3)C[C@H]1[C@@H]1O[C@@H]12 (single isomer, unassigned; (-)) [(-)-Scopolamine methyl nitrate]
scaled lipid accumulation score [2]: ≤ 0

CCN(CC)CCO[C@H]1CC[C@@]2(C)C(=CC[C@@H]3[C@@H]2CC[C@]2(C)C(=O)CC[C@@H]32)C1.Cl
scaled lipid accumulation score [2]: 1.39 (active)

CC(=O)O[C@H]1CC[C@@]2(C)C(=CC[C@@H]3[C@@H]2CC[C@]2(C)C(=O)CC[C@@H]32)C1 [Dehydroisoandosterone 3-acetate]
scaled lipid accumulation score: ≤ 0

CCN(CC)CCO[C@H]1CC[C@@]2(C)C(=CC[C@@H]3[C@@H]2CC[C@]2(C)C(=O)CC[C@@H]32)C1
scaled lipid accumulation score [1]: 0.116

CC(=O)O[C@H]1CC[C@@]2(C)C(=CC[C@@H]3[C@@H]2CC[C@]2(C)C(=O)CC[C@@H]32)C1 [Prasterone acetate]
scaled lipid accumulation score [2]: 0.103

CC(C)NC(C)Cc1ccc(I)cc1 (stereo unspecified) [Iofetamine hydrochloride]
scaled lipid accumulation score [2]: 0.757

COP(=S)(OC)Oc1ccc(SC)c(C)c1
scaled lipid accumulation score [2]: ≤ 0

CO[C@H](C)[C@](O)(C(=O)OCC1=CCN2CC[C@H](O)[C@@H]12)C(C)C [Heliotrine]
scaled lipid accumulation score: ≤ 0

CO/C1=C\C(C)=C\[C@@H](C)[C@@H](O)[C@@H](C)C/C(C)=C/C=C/[C@H](OC)[C@@H]([C@@H](C)[C@@H](O)[C@H](C)[C@@]2(O)C[C@@H](O)[C@H](C)[C@@H](C(C)C)O2)OC1=O [Bafilomycin A1]
scaled lipid accumulation score (library stock concentration: 800 uM): 1.08 (active)

CCCN(CCC)C1CCc2cccc(O)c2C1 (stereo unspecified) [8-Hydroxy-DPAT hydrobromide]
scaled lipid accumulation score [2]: 0.055

CCCN(CCC)C1CCc2cccc(O)c2C1 (stereo unspecified)
scaled lipid accumulation score [2]: ≤ -0.07

O=C(O)CCC(CP(=O)(O)O)C(=O)O (stereo unspecified) [PMPA (NAALADase inhibitor)]
scaled lipid accumulation score [2]: ≤ -0.006

CCCCC/C=C\C/C=C\C/C=C\C/C=C\CCCC(=O)NCCCC(=O)O [N-Arachidonoyl-.gamma.-Aminobutyric Acid]
scaled lipid accumulation score [1]: 0.032

CCN1C[C@]2(COC)CC[C@H](OC)[C@]34C5C[C@@H]6[C@@H](OC)C[C@@]7(OCO[C@@]7(C13)[C@@H](O)C24)C5[C@H]6OC (stereo partly specified) [Delcorine]
scaled lipid accumulation score: ≤ 0

CN(C)C(=S)SSC(=S)N(C)C [Thiram] [listing 1 of 2 here]
scaled lipid accumulation score [2]: 0.163

CN(C)C(=S)SSC(=S)N(C)C [Thiram] [listing 2 of 2 here]
scaled lipid accumulation score (library stock concentration: 8.3 mM): 0.965 (active)

Ic1ccccc1CNC1C2CCN(CC2)C1C(c1ccccc1)c1ccccc1 [L-703,606 oxalate salt hydrate]
scaled lipid accumulation score [2]: 0.063

CN1CCC(c2ccc(F)cc2)C(COc2ccc3c(c2)OCO3)C1 (stereo unspecified)
scaled lipid accumulation score [3]: 0.664

CCCCCC(/C=C/C=O)OO (stereo unspecified) [4-hydroperoxy 2-Nonenal]
scaled lipid accumulation score [1]: 0.019

O=C1NC(=O)c2c1c1c3ccccc3n3c1c1c2c2ccccc2n1[C@H]1CC[C@@H]3O1
scaled lipid accumulation score [7]: 0.338

COC(=O)[C@]1(O)C[C@@H]2O[C@@]1(C)n1c3ccccc3c3c4c(c5c6ccccc6n2c5c31)C(=O)NC4 [K-252a, Nocardiopsis sp.]
scaled lipid accumulation score [7]: 0.362

O=C1NC(=O)c2c1c1c3ccccc3n3c1c1c2c2ccccc2n1C1CCC3O1
scaled lipid accumulation score [2]: 1.3 (active)

Cc1sc2c(c1C)C(c1ccc(Cl)cc1)=N[C@H](CC(=O)OC(C)(C)C)c1nnc(C)n1-2
scaled lipid accumulation score [4]: ≤ 0
scaled lipid accumulation score [5]: ≤ 0
scaled lipid accumulation score [6]: ≤ 0
scaled lipid accumulation score [2]: ≤ 0

CC[C@@]1(O)C[C@H](O[C@H]2C[C@H](N(C)C)[C@H](O)[C@H](C)O2)c2c(cc3c(c2O)C(=O)c2c(O)ccc(O)c2C3=O)[C@H]1C(=O)OC [Pyrromycin]
scaled lipid accumulation score [2]: ≤ 0

C[C@@H]1O[C@@H](O[C@H]2C[C@@H](O)[C@]3(CO)[C@H]4[C@H](O)C[C@]5(C)[C@@H](C6=CC(=O)OC6)CC[C@]5(O)[C@@H]4CC[C@]3(O)C2)[C@H](O)[C@H](O)[C@H]1O [Ouabain] [listing 1 of 2 here]
scaled lipid accumulation score [2]: 1.13 (active)

C[C@@H]1O[C@@H](O[C@H]2C[C@@H](O)[C@]3(CO)[C@H]4[C@H](O)C[C@]5(C)[C@@H](C6=CC(=O)OC6)CC[C@]5(O)[C@@H]4CC[C@]3(O)C2)[C@H](O)[C@H](O)[C@H]1O [Ouabain] [listing 2 of 2 here]
scaled lipid accumulation score (library stock concentration: 8.6 mM): 0.734

C[C@@H]1O[C@@H](O[C@@H]2C=C3CC[C@@H]4[C@H](CC[C@]5(C)[C@@H](c6ccc(=O)oc6)CC[C@]45O)[C@@]3(C)CC2)[C@H](O)[C@H](O)[C@H]1O [Proscillaridin A]
scaled lipid accumulation score: 0.768

C[C@@H]1CC[C@@]2(OC1)O[C@H]1C[C@H]3[C@@H]4CC=C5C[C@@H](O[C@@H]6O[C@H](CO)[C@@H](O[C@@H]7O[C@@H](C)[C@H](O)[C@@H](O)[C@H]7O)[C@H](O)[C@H]6O[C@@H]6O[C@@H](C)[C@H](O)[C@@H](O)[C@H]6O)CC[C@]5(C)[C@H]4CC[C@]3(C)[C@H]1[C@@H]2C [Dioscin]
scaled lipid accumulation score [7]: 0.577
scaled lipid accumulation score [2]: 0.255

C[C@@H]1O[C@@H](O[C@@H]2C[C@@H](O)[C@]3(CO)[C@H]4[C@H](O)C[C@]5(C)[C@@H](C6=CC(=O)OC6)CC[C@]5(O)[C@@H]4CC[C@]3(O)C2)[C@H](O)[C@H](O)[C@H]1O [Ouabain]
scaled lipid accumulation score [2]: 1 (active)

C[C@@H]1O[C@@H](O[C@H]2C[C@@H](O)[C@]3(CO)[C@@H]4C(CC[C@]3(O)C2)[C@@]2(O)CC[C@H](C3COC(=O)C3)[C@@]2(C)C[C@H]4O)[C@H](O)[C@H](O)[C@H]1O (stereo partly specified) [Dihydroouabain]
scaled lipid accumulation score [2]: 0.964 (active)

C[C@@H]1O[C@@H](O[C@H]2C[C@@H](O)[C@]3(CO)C4C(CC[C@]3(O)C2)[C@@]2(O)CC[C@H](C3=CC(=O)OC3)[C@@]2(C)C[C@H]4O)[C@H](O)[C@H](O)[C@H]1O (stereo partly specified) [Ouabain]
scaled lipid accumulation score [2]: 0.993 (active)
